Screen size: about 350,000 compounds; about 31,000 (8.9%) were called active. About 15% were inconclusive and are not listed. The sample holds actives, similar compounds and a random draw of the others, so the mix is not that of the screen. Values without a mark were called inactive. Calls follow the shape of the dose curve; as a rule, active = well fitted inhibition curve with a large enough effect; inconclusive = small, poorly fitted or top-dose-only effect; inactive = no such curve, though single readings can be large or run the other way.
% is scaled to controls: 0 for no effect and ±100 for the full control effect; potency is read from the fitted curve at half-maximal effect.

Sequence of Histone-lysine N-methyltransferase EHMT2 (Homo sapiens) (Q96KQ7 913-1193 limits assumed): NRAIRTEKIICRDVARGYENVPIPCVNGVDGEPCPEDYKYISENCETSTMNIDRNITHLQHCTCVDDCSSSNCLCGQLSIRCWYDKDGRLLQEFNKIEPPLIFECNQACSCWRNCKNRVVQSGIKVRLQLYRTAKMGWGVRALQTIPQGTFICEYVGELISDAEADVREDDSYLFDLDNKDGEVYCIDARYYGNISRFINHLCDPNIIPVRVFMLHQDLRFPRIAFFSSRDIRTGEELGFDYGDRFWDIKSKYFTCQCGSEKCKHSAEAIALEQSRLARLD

The target of the assay is Histone-lysine N-methyltransferase EHMT2 (Homo sapiens) (UniProt Q96KQ7). The experiment in a line: qHTS Assay for Inhibitors of Histone Lysine Methyltransferase G9a. Also: nearly all actives have a fitted effect of over 75% in size. The note with it: G9a H3K9 monomethylation, AlphaScreen, 2 h; series mostly up to 59 µM; activity, negative = inhibition: at the top concentration. In short, it runs like this:
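Enzyme 20 nM + cpd, 15 min RT; add b-H3K9 pep 500 nM / SAM 20 uM; 2 h RT; anti-H3K9me1 Ab 0.5 ug/mL + SA donor / anti-rabbit acceptor beads 20 ug/mL each, 10 min; AlphaScreen read.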
For the compound `CCOC(=O)c1sc2nc(SC)nc(-c3ccccc3)c2c1N`, the activity, negative = inhibition is 22.6% [at 12.7 µM].

Consider `CC(C)c1ccc(C2C(C(=O)c3ccco3)=C(O)C(=O)N2CC2CCCO2)cc1` (stereo not drawn), for which the Potency is 44.7 µM (active).

In the case of `O=S(=O)(c1ccc2nc(N3CCN(c4cccc(Cl)c4)CC3)ccc2c1)N1CCCCC1`, the “activity, negative = inhibition” value was 8.8%.

Consider `Cc1ccc(CN2CCN(c3ncccn3)CC2)c(C)c1`, for which the Potency was 10 µM (active).

As to `CCOC(=O)CSc1nccc(N(C)C)c1C#N`, the activity, negative = inhibition is -8.31% [at 102 µM].

With `Nc1ccc(OCC(O)C[n+]2ccc(CCS(=O)(=O)[O-])cc2)cc1` (stereo not drawn), the Potency is 39.8 µM (active).

Take `COc1ccc(C(=O)Nc2ccccc2C(=O)N/N=C/c2ccc(O)c(OC)c2)cc1`: the activity, negative = inhibition is -4.54% [at 2.33 µM].

For the compound `COc1ccc(-c2nc3ccccc3o2)cc1NC(=O)c1cc([N+](=O)[O-])ccc1N1CCOCC1`, the “activity, negative = inhibition” value was 3.44%.

As for `CCOCCCNC(=O)C(NC(=O)CNC(=O)c1ccccc1)c1ccc(C)cc1` (stereo not drawn), the “activity, negative = inhibition” value was 15.3%.

Regarding `Cc1cc(C)cc(C(=O)NCC(=O)OCC(=O)N2CCCCC2)c1`, the “activity, negative = inhibition” value is 14.1% [at 102 µM].

For `Oc1ccc(N=Cc2sc3ccccc3c2Cl)cc1`, the Potency is 10 µM (active).

Consider `Cc1ccccc1NC(=O)CN1C(=O)C(C)(C)c2ccccc21`, for which the “activity, negative = inhibition” value is 13.1%.

Turning to `Cc1cc(C)c2oc(-c3cccc(NC(=O)c4cccc(F)c4)c3C)nc2c1`, the “activity, negative = inhibition” value is -3.15%.

`CCN(CCCNC(=O)c1cc(Nc2ccc(OC)cc2)nc2ccccc12)c1cccc(C)c1`: the “activity, negative = inhibition” value was -28.7%.

Turning to `CCN(C(=O)c1cc([N+](=O)[O-])ccc1NCc1cccnc1)c1ccccc1`, the “activity, negative = inhibition” value was 19% [at 102 µM].

On to `Cc1cccc(-n2c(SCC(N)=O)nc3c(oc4ccccc43)c2=O)c1`, for which the “activity, negative = inhibition” value was 8.13%.

In the case of `CC(c1ccccn1)N(C)C(=O)c1ccc2nc(Cc3cccc(Cl)c3)oc2c1` (stereo not drawn), the “activity, negative = inhibition” value was 75.5% [at 102 µM].

On to `O=C(Nc1cccnc1)c1cccc(S(=O)(=O)N2CCCC2)c1`, for which the activity, negative = inhibition was 35.8% [at 102 µM].

For `CC(=O)Nc1ccc(S(=O)(=O)N2CCN(c3ccc([N+](=O)[O-])c(NCCN4CCOCC4)c3)CC2)cc1`, the Potency is 70.8 µM (active).

For `CNC(=O)COc1ccc(S(=O)(=O)Nc2ccccc2)cc1`, the Potency is 50.1 µM (active).

Regarding `O=C(Nc1ccc2nc(SCC(=O)N3CCCc4ccccc43)sc2c1)c1ccc(Cl)cc1`, the “activity, negative = inhibition” value was -5.84%.

With `CCOc1ccc(CCNC(=O)CN(c2ccc(C)cc2)S(=O)(=O)N(C)C)cc1OCC`, the “activity, negative = inhibition” value was 5.66%.

On to `Cc1ccc(Cl)cc1NC(=O)CSc1nc2ccccc2nc1Cc1ccccc1`, for which the “activity, negative = inhibition” value is -2.39%.

Turning to `NS(=O)(=O)c1cccc(NC(=O)COC(=O)/C=C/c2ccco2)c1`, the Potency was 25.1 µM (active).

For `Cn1c(=O)[nH]c(=O)c2c1nc(NCCc1ccccc1)n2Cc1ccc(F)cc1`, the “activity, negative = inhibition” value is 7.33%.

For the compound `CCc1ccc(NC(=O)NC(C)c2ccc3c(c2)OCO3)cc1` (stereo not drawn), the “activity, negative = inhibition” value was 11.5% [at 102 µM].

`Cc1nn(-c2ccccn2)c2c1C(c1ccncc1)C1=C(CC(C)(C)CC1=O)N2` (stereo not drawn): the “activity, negative = inhibition” value was -38.3%.

`CC(C)c1nnc(NC(=O)COC(=O)/C=C/c2ccc([N+](=O)[O-])cc2)s1`: the “activity, negative = inhibition” value is 105% [at 102 µM].

As to `COc1ccc(NC(=O)CSc2nc3ccccc3n2CC(=O)N2CCCCC2C)cc1` (stereo not drawn), the “activity, negative = inhibition” value was 16.3%.

In the case of `CC(=O)NS(=O)(=O)c1ccc(NC(=S)NC(=O)C(C)(C)C)cc1`, the activity, negative = inhibition is -14.5% [at 0.501 µM].

With `CC(=O)Nc1cccc(/C(C)=N/NC(=O)c2ccccc2Cl)c1`, the “activity, negative = inhibition” value was 39.7%.

As to `CCCCN(C(=O)C1CCC1)c1c(N)n(Cc2ccccc2)c(=O)[nH]c1=O`, the “activity, negative = inhibition” value was -8.06% [at 12.7 µM].

`CC(=O)c1ccc2c(ccc3ccccc32)c1`: the “activity, negative = inhibition” value is -4.88%.

For the compound `COc1ccccc1OCCNc1cc(N2CCOCC2)ccc1[N+](=O)[O-]`, the Potency is 39.8 µM (active).

With `COc1cccc(CNC(=O)c2ccc3c(Cl)c4c(nc3c2)CCCC4)c1`, the “activity, negative = inhibition” value is -40.5%.

Regarding `O=C(Cc1ccc(Cl)cc1)NCC(c1cccs1)S(=O)(=O)c1ccc(Cl)cc1` (stereo not drawn), the “activity, negative = inhibition” value was 27.5%.

Take `O=C(O)c1ccc(Nc2nc(-c3ccccc3)c3cc(Br)ccc3n2)cc1`: the “activity, negative = inhibition” value is -2.63%.

As for `CCOC(=O)c1cc2c(=O)n3ccccc3nc2n(CC2CCCO2)c1=NC(=O)c1ccccc1Br` (stereo not drawn), the “activity, negative = inhibition” value is 7.77%.

On to `CCC(Sc1nnc(-c2ccc(OC)cc2)c(-c2ccc(OC)cc2)n1)C(=O)NC1CCCCC1` (stereo not drawn), for which the “activity, negative = inhibition” value was 6.11%.

`COc1ccc(OC)c(-c2nc(C(N)=O)c3c(n2)n(-c2ccc4c(c2)OCO4)c(=O)n3C)c1`: the “activity, negative = inhibition” value is -0.66%.

For the compound `COc1ccc(Cl)cc1N(C)C(=O)c1cc2c(=O)oc3ccc(C)cc3c2s1`, the “activity, negative = inhibition” value was 4.3%.

In the case of `CCCCN(C(=O)C1=NN(c2cc(C)ccc2C)C(=O)CC1)c1c(N)n(CCC)c(=O)[nH]c1=O`, the “activity, negative = inhibition” value was -9.41% [at 12.7 µM].

Take `C=C(C)CNC(=S)N/N=C/c1ccccc1OCC(=O)O`: the Potency is 11.2 µM (active).

For the compound `COc1ccc(OC)c(-n2c(-c3ccn[nH]3)n[nH]c2=S)c1`, the Potency was 14.1 µM (active).

For the compound `CC(=O)NC1(c2cccc(F)c2)CCN(CC(=O)NC(C)C)CC1`, the “activity, negative = inhibition” value was -5.2% [at 12.7 µM].

On to `CCc1cccc(NC(=O)c2cc(-c3ccccc3)n[nH]2)c1`, for which the “activity, negative = inhibition” value is -26.5%.

With `O=C(NNC(=O)c1cccc(S(=O)(=O)Nc2ccc(Cl)cc2)c1)c1ccc(=O)[nH]c1`, the “activity, negative = inhibition” value is 17.2% [at 12.7 µM].

With `Cn1cnc([N+](=O)[O-])c1Sc1ccccc1`, the “activity, negative = inhibition” value was 14.3%.
